# Rows were chosen to be rich in hits. Some 9.3% of all compounds tested hit in one or more screens of this group.
# ELG1 genotoxic = qHTS screen for small molecules that induce genotoxicity in human embryonic kidney (HEK293T) cells expressing luciferase-tagged ELG1; Potency, µM (highest dose often 46 µM), for inactives: at the highest dose activity change, positive = activation, usual class: activators; 1.3% of 330,000 active; HEK293T ELG1-luciferase reporter, luminescence, 16 h; further: % of control where 0% means no effect; nearly all actives have a fitted effect of over 60% in size
#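 16 hr compound incubation (37 °C, 5% CO2) of HEK293T cells carrying luciferase-tagged ELG1; luciferase then measured by ONE-Glo luminescence after 30 min at RT.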
# FLuc modulator = qHTS profiling assay for firefly luciferase inhibitor/activator using purifed enzyme and Km concentrations of substrates (counterscreen for miR-21 project). Luciferin 4-monooxygenase (Photinus pyralis), P08659. 6.9% of 360,000 active. purified FLuc, Km substrates, luminescence inhibition. Potency, µM (highest dose often 57.5 µM), for inactives: top-dose activity change, negative = inhibition, hits mostly inhibitors;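 further: plate controls were vehicle for no effect and reference inhibitor for full effect; nearly all actives have a fitted effect of over 55% in size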
# Target sequence (P08659 whole entry, looked up): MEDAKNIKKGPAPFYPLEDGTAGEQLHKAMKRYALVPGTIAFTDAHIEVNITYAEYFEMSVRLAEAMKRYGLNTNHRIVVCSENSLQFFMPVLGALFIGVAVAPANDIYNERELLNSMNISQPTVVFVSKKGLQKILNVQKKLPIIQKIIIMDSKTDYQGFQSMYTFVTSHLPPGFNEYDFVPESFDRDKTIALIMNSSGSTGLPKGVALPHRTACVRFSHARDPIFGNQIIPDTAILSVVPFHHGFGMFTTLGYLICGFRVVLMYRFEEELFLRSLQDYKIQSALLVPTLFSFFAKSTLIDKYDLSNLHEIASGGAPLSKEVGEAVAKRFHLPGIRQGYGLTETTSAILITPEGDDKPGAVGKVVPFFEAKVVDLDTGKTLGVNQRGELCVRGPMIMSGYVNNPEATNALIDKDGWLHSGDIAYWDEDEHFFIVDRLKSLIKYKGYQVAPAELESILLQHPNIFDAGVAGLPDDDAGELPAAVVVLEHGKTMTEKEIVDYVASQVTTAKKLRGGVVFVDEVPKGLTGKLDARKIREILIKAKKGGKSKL
#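 Biochemical qHTS of compounds, final roughly 60 µM downward over six points, against 10 nM purified firefly luciferase using Km concentrations of substrates (10 uM D-luciferin, 10 uM ATP) in Tris acetate pH 7.5 buffer; luminescence output.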
# NPC1 promoter act = qHTS Assay for NPC1 Promoter Activators; Potency, µM (highest dose often 9.22 µM), without a hit: at the top dose activation, actives largely listed as activators; Huh7 NPC1 promoter luciferase reporter, 24 h; 2.4% of 320,000 active; AID 485313, 2010; further: % of control where 0% means no effect; nearly all actives have a fitted effect of over 60% in size
#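 Huh7 cells stably carrying NPC1 promoter–luciferase, plated in Opti-MEM with 10% FBS for 2 h, were exposed to compound in DMSO for 24 h at 37 °C; luciferase reagent was added for 10 min and luminescence read.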
# ELG1 repair inh = qHTS screen for small molecules that inhibit ELG1-dependent DNA repair in human embryonic kidney (HEK293T) cells expressing luciferase-tagged ELG1; AID 504467, 2011; HEK293T ELG1-luciferase reporter, luminescence, 16 h; DNA damage induced by 5-fluorouridine; 2.3% of 330,000 active; Potency, µM (top dose mostly 46.1 µM), inactives show at the top dose activity change, negative = inhibition, usual class: inhibitors; further: on the % scale 0 is the no-effect control and ±100 the full control effect; nearly all actives have a fitted effect of over 55% in size
#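 HEK293T cells expressing luciferase-tagged ELG1 (2,000/well) received 5-Fluorouridine plus compound or DMSO for 16 hr at 37 °C. Luciferase was read by ONE-Glo luminescence after 30 min at room temperature.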
# SMN2 splice up = qHTS Assay for Enhancers of SMN2 Splice Variant Expression; 2.8% of 210,000 active; Potency, µM (titrated, usually from 46.1 µM), for inactives: top-dose activity change, positive = activation, actives largely listed as activators; HEK293 SMN2-luciferase splicing reporter, luminescence, 30-36 h; AID 1458, 2008; further: % of control where 0% means no effect; nearly all actives have a fitted effect of over 55% in size
#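 HEK293 cells carry an SMN2 […]–luciferase reporter in which exon 7 inclusion puts luciferase in frame. Cells were plated 10-12 h before compound addition, then incubated 30-36 h at 37C. ONE-Glo luminescence was read; sodium butyrate at 4.5 mM final served as control.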
# Rab9 prom act = qHTS Assay for Rab9 Promoter Activators; 2.8% of 320,000 active; Potency, µM (titrated, usually from 9.22 µM), for the others: at the highest dose activation, negative = inhibition, usual class: activators; Huh7 Rab9 promoter-luciferase reporter, luminescence, 24 h; further: % of control where 0% means no effect; nearly all actives have a fitted effect of over 60% in size
#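 Promoter activation is measured as luciferase luminescence in Huh7 cells stably transfected with a Rab9 promoter–luciferase construct, following 24 h compound exposure at 37 °C and 10 min reagent incubation at ambient temperature.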
# * marks the source's active call; other numbers are inactive results; ? = inconclusive; nt = no result given; [ ] = another dose, or the depositor's remark. The call rests on the fitted dose curve; in most records, active means well fitted curve in the direction sought with a large enough effect; inconclusive means small, poorly fitted or top-dose-only effect, or another doubt; inactive means no such curve, though single readings can be large; an effect the other way counts as inactive or inconclusive. Potency means the concentration at half of the fitted maximal effect.
SMILES,ELG1 genotoxic,FLuc modulator,NPC1 promoter act,ELG1 repair inh,SMN2 splice up,Rab9 prom act
O=C(N/N=C/c1cn(Cc2cccc(F)c2)c2ccccc12)c1cc(O)cc(O)c1,2%,17µM*,0%,2%,nt,1%
CC(C)c1ccc(NC(=O)C(NS(=O)(=O)c2ccc3c(c2)CCC(=O)N3)c2ccccc2)cc1 (stereo unspecified),nt,?,nt,nt,2%,nt
CCC(C)NC(=O)C1CCCN(c2nc(C)cc(OC)n2)C1 (stereo unspecified),-1%,0%,1%,9%,2%,-5%
Cc1cc(C)nc(NC(=O)Cc2ccc(Br)cc2)n1,1%,-4%,7%,14%,16%,-1%
CC(=O)N1N=C(c2ccccc2)CC1c1ccc(F)cc1 (stereo unspecified),0%,2%,-4%,?,nt,-2%
COc1cc(S(=O)(=O)N2CCOCC2)ccc1NC(=O)COC(=O)/C=C/c1cc(OC)c(OC)c(OC)c1,17%,nt,nt,0%,nt,nt
O=C1C=C(c2ccc3c(c2)OCO3)C[C@@H](c2ccc(Cl)cc2)C1,-1%,0%,2%,13%,nt,-6%
O=C(Nc1cccc(S(=O)(=O)N2CCCCC2)c1)c1ccc2ccccc2n1,2%,?,-2%,-12%,-23%,14%
Cc1cnc(C(=O)Nc2ccc(F)cc2)cn1,?,24µM*,2.5µM*,?,13µM*,?
Cc1nn(-c2ccccc2)c(C)c1/C=N/NC(=O)CSc1nnc(-c2ccccc2)n1-c1ccc(Cl)cc1,-5%,-3%,7%,?,1%,-1%
COc1cc(N=Nc2ccccc2C(=O)O)ccc1O,1%,?,0%,?,nt,-10%
c1ccc(-n2nc3c(ccc4cnnc43)[nH]2)cc1,?,7.6µM*,2.5µM*,?,?,1.8µM*
COC(=O)CNC(=O)[C@@]1(C)C=C[C@@H](Cc2ccccc2)N1C(C)=O,nt,nt,nt,nt,14µM*,nt
CC1(C)N=C(SCc2ccc(F)cc2)c2ccccc2N1,nt,3%,nt,nt,nt,nt
Cc1cccc(NC(=S)NNC(=O)c2csc(C)c2)c1,14%,8.5µM*,14%,?,nt,?
O=C(Cc1ccccc1F)Nc1nc(-c2cccs2)cs1,?,11µM*,?,?,-13%,?
Cc1cccnc1NC(=O)CCn1c(=O)oc2ccccc21,5%,-1%,-3%,14%,nt,-2%
CCc1ccccc1OCC(=O)Nc1cccc(S(=O)(=O)N2CCCC2)c1,-7%,-13%,2%,-28%,nt,2%
Cc1cccnc1NC(=O)c1sc2ccccc2c1Cl,3.7µM*,2.7µM*,1.4µM*,?,nt,2.5µM*
O=C(Nc1ccc(Oc2ccc(NC(=O)Nc3ccccc3Cl)cc2)cc1)Nc1ccccc1Cl,2%,-18%,-4%,-18%,nt,-11%
COc1ccc(C(=O)COC(=O)c2cccnc2SC)cc1,0%,3.8µM*,4%,3%,3%,-9%
O=C(Nc1ccccc1)c1ccc(-c2ccccc2Cl)o1,?,6µM*,29%,?,?,?
CC(=O)c1ccc(NC(=O)CSc2nccn2Cc2ccc3c(c2)OCO3)cc1,nt,-8%,nt,nt,nt,nt
O=C(/C=C/c1c(F)cccc1Cl)c1ccc(O)cc1,4%,11µM*,0%,18%,nt,0%
Cn1c(=O)cc(Nc2ccccc2)c2c(=O)n(-c3ccccc3)c(=O)n(-c3ccccc3)c21,-3%,-4%,3%,-16%,nt,1%
